Bioassay records deposited in PubChem BioAssay by National Center for Advancing Translational Sciences (NCATS).
Hits are enriched below; roughly 6.6% of the tested compounds scored in any of these assays.
SW480 rerep: induces DNA re-replication in SW480 colon adenocarcinoma cells; SW480 DNA re-replication, Hoechst DNA content imaging, 48 h; Potency, µM (highest dose often 46.1 µM), for the others: at the highest dose re-replication activation, hits mostly activators; 1.8% of 340,000 active; AID 624297; note: % of control where 0% means no effect; nearly all actives have a fitted effect of over 55% in size
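Image-based DNA-content assay: after two days of treatment, nuclei were labelled with the DNA dye Hoechst and imaged, and hits were compounds raising the count of nuclei showing high fluorescence intensity.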
RGS4 inh: human RGS4 inhibition; P49798; Transcreener GDP fluorescence polarization, RGS4-accelerated GTP hydrolysis; Potency, µM (titrated, usually from 114 µM), inactives show at the highest dose activity change, negative = inhibition, most hits filed as inhibitors; 0.039% of 390,000 active; AID 504845; note: % is set by controls: 0 for no effect and ±100 for the full control effect; nearly all actives have a fitted effect of over 75% in size
Target sequence (P49798 whole entry, looked up): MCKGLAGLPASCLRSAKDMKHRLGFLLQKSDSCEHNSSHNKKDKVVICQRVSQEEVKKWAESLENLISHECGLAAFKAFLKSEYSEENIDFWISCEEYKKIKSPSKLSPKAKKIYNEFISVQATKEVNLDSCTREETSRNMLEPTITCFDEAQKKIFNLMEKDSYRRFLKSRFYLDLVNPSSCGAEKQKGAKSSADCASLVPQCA
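MLSMR compounds (23 nl, pin-transferred) preincubated 10 min at room temperature with a 500nM (2x) first reagent, then RGS4 at 900nM (2x) plus Transcreener GDP mix added; fluorescence polarization (620/688 nm) read before and after 90 min at 30 °C.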
PTAP TSG101 blk: blocks PTAP/TSG101 interaction to inhibit HIV-1 budding | 340,000 tested, under 10 active | AID 493005 | Potency, µM (doses to about 115 µM), for inactives: at the highest dose activity change, negative = inhibition, most hits filed as inhibitors | Fluorescence polarization, FITC-PTAP peptide / Tsg101 binding; active = well fitted inhibition curve with a large enough effect in the main read-out, with a control signal flat, not every such curve was filed as active; inconclusive = small, poorly fitted or top-dose-only effect, or effect the other way, or a change in a side signal; inactive = no such curve, though single readings can be large or run the other way; note: % of control where 0% means no effect
Target sequence (Q99816 whole entry, looked up): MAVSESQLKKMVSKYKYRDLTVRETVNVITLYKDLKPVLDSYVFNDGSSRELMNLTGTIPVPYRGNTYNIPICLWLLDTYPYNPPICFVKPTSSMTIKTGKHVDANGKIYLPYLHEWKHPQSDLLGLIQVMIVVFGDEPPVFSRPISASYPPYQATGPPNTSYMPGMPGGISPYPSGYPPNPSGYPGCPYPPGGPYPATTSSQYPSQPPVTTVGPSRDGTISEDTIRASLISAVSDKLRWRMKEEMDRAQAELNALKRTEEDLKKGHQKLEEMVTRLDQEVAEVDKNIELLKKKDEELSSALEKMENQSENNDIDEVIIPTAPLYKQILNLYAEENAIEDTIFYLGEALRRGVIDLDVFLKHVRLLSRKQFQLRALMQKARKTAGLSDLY
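Steps: Tsg101 binding domain dispensed (10 uM final), compounds pinned in DMSO, FITC-labeled PTAP-motif peptide added (50 nM final); after 20 min binding at room temperature, polarization measured.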
MCF10A rereplic: inducers of DNA re-replication in MCF 10A breast cells. MCF 10A DNA re-replication, Hoechst nuclear intensity, 48 h. Potency, µM (titrated, usually from 46.1 µM), for the others: at the highest dose activity, positive = re-replication, actives largely listed as activators. 2.9% of 350,000 active; note: % of control where 0% means no effect; nearly all actives have a fitted effect of over 50% in size
KB-V1 MDR tox: kills drug-selected multidrug resistant KB-V1 cells. KB-V1 MDR cells viability, CellTiter-Glo, 72 h. Potency, µM (doses to about 46.1 µM), actives largely listed as cytotoxic. 3.4% of 400,000 active. AID 1347076; note: % is set by controls: 0 for no effect and ±100 for the full control effect; nearly all actives have a fitted effect of over 60% in size
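Cells of the MDR subline KB-V1 are plated, dosed with compound at multiple concentrations, and incubated 72 h at 37 degrees C; CellTiter-Glo is then added and luminescence read after 10 min.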
KB-3-1 tox: KB-3-1 parental cell cytotoxicity | KB-3-1 viability, CellTiter-Glo ATP luminescence, 72 h | Potency, µM (top dose mostly 46.1 µM), most hits filed as cytotoxic | 1.4% of 400,000 active | AID 1347075; note: % is set by controls: 0 for no effect and ±100 for the full control effect; nearly all actives have a fitted effect of over 60% in size
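Luminescent ATP read-out (CellTiter-Glo) measures survival of drug-naive KB-3-1 cells after 72 h compound exposure at 37 °C. Titration series was screened from lowest to highest concentration, with DMSO vehicle plates as background controls.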
* = called active by the depositor; i = inactive; ? = inconclusive; . = no result shown; [ ] = dose if it differs, or a comment. Unless noted, calls come from the whole dose curve; as a rule, active = well fitted curve in the direction sought with a large enough effect; inconclusive = small, poorly fitted or top-dose-only effect, or another doubt; inactive = no such curve, though single readings can be large; an effect the other way counts as inactive or inconclusive. Potency is the fitted concentration of half-maximal effect.

SMILES	SW480 rerep	RGS4 inh	PTAP TSG101 blk	MCF10A rereplic	KB-V1 MDR tox	KB-3-1 tox
CN(C1CCCCC1)S(=O)(=O)c1ccc(NC(=O)CCC(=O)O)cc1	0%	7%	-2%	3%	i	i
CCCCCCCCNc1ccc(/C=C/c2ccnc3ccccc23)cc1	.	.	.	.	i	i
Cc1ccc2cc(C#N)c(NCc3ccccc3)nc2c1	?	-7%	0%	9.2µM*	i	i
CCCCC1CCC(C(=O)N2CC(=O)Nc3ccc(Br)cc3C2c2ccc(F)cc2)CC1 (configuration not stated)	.	27%	.	.	i	i
COc1ccc(-c2c(C)nn(Cc3ccccc3)c2N)cc1	25%	3%	.	1%	21µM*	i
O=C(Nc1ccc(Br)cc1Cl)c1cnn2c1NC(=C1CC1)C=C2C(F)F	.	.	.	.	i	i
Cc1ccc(Nc2ccc(N3CCN(C(=O)c4cccc([N+](=O)[O-])c4)CC3)nn2)cc1	.	-4%	.	.	.	.
CCCn1c(=N)c(C(=O)NCC2CCCO2)cc2c(=O)n3cccc(C)c3nc21 (configuration not stated)	?	7%[11.4 µM]	1%	12µM*	i	21µM*
Cc1ccccc1OCC(=O)N(Cc1ccc(C(C)C)cc1)C1CCS(=O)(=O)C1 (configuration not stated)	.	21%	.	.	i	i
CCN(CC)S(=O)(=O)c1cc(NC(=O)C(C)OC(=O)c2[nH]c(C)c(C(C)=O)c2C)ccc1C (configuration not stated)	4%	-24%	-5%	?	21µM*	?
COc1ccccc1/C=C/c1nc(S(=O)(=O)c2ccccc2)c(N(C)C)o1	?	-46%	-6%	21µM*	i	i
COc1cccc(CNc2ccc(S(N)(=O)=O)cc2)c1OCc1ccccc1F	5%	2%	0%	17%	21µM*	?
CN1CCN(c2ccc(S(=O)(=O)N3CCCCC3)cc2NC(=O)c2ccc3ccccc3c2)CC1	?	-3%	1%	23µM*	10µM*	?
O=C(NC1CCCCC1)C(c1ccco1)N(CCc1ccccc1)C(=O)C(F)(F)F (configuration not stated)	1%	-11%	-11%	2%	7.3µM*	?
Cc1ccc(C(C)C)c(OCC(=O)NCC2(N(C)C)CCCCC2)c1	.	-2%	.	.	?	?
CC(C)n1c2ccccc2c2nc3ccccc3nc21	?	-46%	-4%	23µM*	i	i
COc1ccc(CSCCNC(=S)Nc2ccccc2)cc1Cl	-10%	-12%	-5%	2%	i	i
Cc1ccc(/C=N/NC(=O)c2cccs2)cc1[N+](=O)[O-]	-8%	5%	-7%	1%	15µM*	i
Cc1ccccc1Oc1nc2ccccn2c(=O)c1/C=C(\C#N)C(=O)Nc1c(C)n(C)n(-c2ccccc2)c1=O	-9%	1%	-8%	14%	i	i
CC(=O)c1nnn(-c2nc(C#N)nc(N3CCOCC3)n2)c1C	.	-8%	.	.	i	i
CCN(Cc1ccccc1)C(=O)C1CCN(Cc2ccc(SC)cc2)CC1	-3%	-12%	-2%	6%	i	i
Cc1ccc(NC(=O)COc2ccc(N(C)C(=O)C(C)(C)C)cc2)cc1S(=O)(=O)N1CCCCC1	7%	-6%	-3%	-2%	18µM*	16µM*
O=C(c1cccc(COCC(F)(F)C(F)F)c1)N1CCN(c2ccccc2)CC1	0%	18%	.	1%	15µM*	i
O=C(COc1ccc(F)cc1Br)Nc1ccccc1N1CCOCC1	4%	-19%	-1%	0%	8.2µM*	i
CN(C)/C=N/c1nc2ncc(-c3ccc(Cl)cc3)c(/N=C/N(C)C)n2n1	-3%	?	1%	1%	6.5µM*	?
SMILES	SW480 rerep	RGS4 inh	PTAP TSG101 blk	MCF10A rereplic	KB-V1 MDR tox	KB-3-1 tox
N#CCCCSc1ncccc1-c1nc2ccccc2[nH]1	-8%	-10%	-4%	0%	13µM*	i
COc1ccc(NC(=O)Cc2ccc(C)c(C)c2)cc1S(=O)(=O)N1CCCCC1	-5%	-16%	-3%	0%	9.2µM*	?
COc1ccccc1NC(=O)c1oc2ccccc2c1NC(=O)c1cccc(OC)c1OC	.	-5%	.	.	?	12µM*
c1ccc(Oc2nc(-c3ccccn3)nc3ccccc23)cc1	21µM*	12%	-2%	?	i	?
c1ccc(Nc2nc(N3CCNCC3)nc(N3CCOCC3)n2)cc1	?	17%	0%	?	?	i
Cc1cccc(Cc2c(C)nc3nc(SCC(=O)NCc4ccco4)nn3c2C)c1	-7%	0%	1%	14%	?	?
O=[N+]([O-])c1ccccc1/C=N/N1CCN(c2ccc(Cl)cc2)CC1	-5%	-10%	-1%	16%	10µM*	?
COc1ccc(OCc2cc(C(=O)NC(C)Cc3ccccn3)no2)c(Cl)c1 (configuration not stated)	-6%	5%	-4%	1%	i	i
CCN1/C(=C/C=C/c2oc3ccc(-c4ccccc4)cc3[n+]2CC)Oc2ccc(-c3ccccc3)cc21	?	?	?	-9%	15µM*	9.2µM*
Cc1c(CC(=O)NCc2ccc(F)cc2)c(=O)oc2cc(O)c(Cl)cc12	.	6%	.	.	.	.
CC(C)c1ccc(OCc2cc(=O)n3c(-c4ccccc4)csc3n2)cc1	.	-14%	.	.	?	i
